# According to PubChem BioAssay (NCI):
# Compounds without any hit were thinned out: in the full panel of roughly 83,000, 20% have a hit.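 Results are percent growth after 48 hours of single-concentration exposure. 100 means growth as in untreated cells, lower positive values show inhibition; negative values down to -100 show cell death.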 Values without a mark were called inactive. Calls of active or inactive are those of the source. How the source made its calls: active means growth percent below 10; inactive means the rest.
# Experiments:
# Experiment in all cases: NCI-60 one-dose screen, 48 h (100 = growth as untreated, 0 = no growth, -100 = all killed)
# Details in all cases: 10 µM unless noted
# K-562 leukemia = tested on: K-562 leukemia
# MALME-3M melanoma = tested on: MALME-3M melanoma
# MDA-MB-231 breast = tested on: MDA-MB-231 breast
# RXF 393 renal = tested on: RXF 393 renal
# SF-268 CNS = tested on: SF-268 CNS
# SF-295 CNS = tested on: SF-295 CNS
# SF-539 CNS = tested on: SF-539 CNS
# UACC-257 melanoma = tested on: UACC-257 melanoma
# M14 melanoma = tested on: M14 melanoma
# HCT-15 colon = tested on: HCT-15 colon
# HT29 colon = tested on: HT29 colon
# SNB-75 CNS = tested on: SNB-75 CNS
# SNB-19 CNS = tested on: SNB-19 CNS
# U251 CNS = tested on: U251 CNS
# PC-3 prostate = tested on: PC-3 prostate
# SK-MEL-5 melanoma = tested on: SK-MEL-5 melanoma
# UACC-62 melanoma = tested on: UACC-62 melanoma
# LOX IMVI melanoma = tested on: LOX IMVI melanoma
# SK-MEL-28 melanoma = tested on: SK-MEL-28 melanoma
# SK-MEL-2 melanoma = tested on: SK-MEL-2 melanoma
SMILES,growth (K-562 leukemia),growth (MALME-3M melanoma),growth (MDA-MB-231 breast),growth (RXF 393 renal),growth (SF-268 CNS),growth (SF-295 CNS),growth (SF-539 CNS),growth (UACC-257 melanoma),growth (M14 melanoma),growth (HCT-15 colon),growth (HT29 colon),growth (SNB-75 CNS),growth (SNB-19 CNS),growth (U251 CNS),growth (PC-3 prostate),growth (SK-MEL-5 melanoma),growth (UACC-62 melanoma),growth (LOX IMVI melanoma),growth (SK-MEL-28 melanoma),growth (SK-MEL-2 melanoma)
CC(=O)Nc1cc(F)cc(-c2ccc3[nH]cc(-c4ccccc4)c3n2)c1,0.935% (active),-14.3% (active),-3.42% (active),-11.8% (active),41.3%,-42.9% (active),-28.5% (active),-29.3% (active),-14.8% (active),-60.8% (active),-49.6% (active),111%,12.9%,-2.16% (active),20%,49%,-1.28% (active),-62.4% (active),-67.5% (active),-17.5% (active)
OC1CCN(CCCOc2c3ccccc3nc3c2oc2ccccc23)CC1,6.75% (active),-32.6% (active),-31.5% (active),-43.1% (active),2.44% (active),-14.7% (active),-12.5% (active),-17.7% (active),-71.8% (active),-8.3% (active),3.65% (active),-1.06% (active),0.345% (active),4.21% (active),-1.48% (active),-69.1% (active),-57.8% (active),-63.3% (active),-2.42% (active),-62.4% (active)
O=C1/C(=C/C2=Cc3ccccc3OC2)SC(=S)N1c1ccc(F)cc1,91%,101%,99%,106%,111%,102%,98.5%,108%,103%,105%,118%,100%,93.2%,94.9%,115%,100%,97.4%,92.5%,97.9%,120%
O=C(O)CCCCCN1C(=O)/C(=C/c2ccc(O)c(O)c2)SC1=S,100%,97.5%,91.8%,124%,103%,99.3%,96%,108%,106%,101%,116%,95.1%,96.1%,103%,117%,98.9%,96.8%,108%,102%,140%
CN(C)CCCNc1c2ccccc2nc2c1oc1ccc(Cl)cc12,-1.57% (active),30.7%,-31.7% (active),-65.8% (active),40.9%,24.6%,18.3%,49.9%,27%,-31.1% (active),-34% (active),37.5%,43.3%,33.4%,47.2%,47.9%,52.1%,-86.5% (active),43.8%,70.8%
OC1CCN(CCCOc2c3ccc(Cl)cc3nc3c2oc2ccccc23)CC1,-7.34% (active),-81.2% (active),-14.7% (active),-74.3% (active),4.41% (active),-23.2% (active),-76.1% (active),-69.2% (active),-84.2% (active),-31.7% (active),-44.3% (active),-19.1% (active),6.3% (active),-43.3% (active),-4.93% (active),-97.8% (active),-69.7% (active),-85.8% (active),-78.6% (active),-86.3% (active)
N#Cc1c(-c2ccc(Cl)cc2)nc(SCc2ccc(F)cc2)nc1N1CCNCC1,-34.5% (active),88.3%,16.2%,58.5%,73.3%,96.8%,75.9%,86.4%,72.8%,1.29% (active),-51.8% (active),65.3%,76.6%,-71.5% (active),53.8%,62.5%,95%,-59.2% (active),99.3%,111%
CCOC(=O)c1csc(NC(=O)CSc2nc3sc4c(c3c(=O)n2-c2ccc(Cl)cc2)CCCC4)n1,93.4%,104%,94.6%,100%,89%,91.9%,104%,100%,93.1%,97.7%,122%,86.2%,96%,98.4%,92.4%,78%,85%,56.5%,105%,105%
